# Screening data: PubChem BioAssay, National Center for Advancing Translational Sciences (NCATS)
# ELG1 DNA repair – blocks ELG1-dependent DNA repair in HEK293T cells; actives 2.3% (n = 330,000); HEK293T ELG1-luciferase reporter, luminescence, 16 h; DNA damage induced by 5-fluorouridine; Potency, µM (series often up to 46.1 µM), inactives show at the highest dose activity change, negative = inhibition, hits mostly inhibitors; AID 504467; note: potency is the fitted concentration of half-maximal effect; nearly all actives have a fitted effect of over 55% in size
#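 Cells (2,000 per well) received 5-fluorouridine plus test compound or DMSO and were incubated 16 hr at 37 °C, 5% CO2. Luciferase activity was read by luminescence 30 min after ONE-Glo addition; signal suppression marked inhibition of damage-induced ELG1 function.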
# HT1080NT lethal – kills 2HG-producing HT-1080-NT fibrosarcoma cells; HT-1080-NT fibrosarcoma viability, CellTiter-Glo ATP luminescence, 48 h; Potency, µM (top dose mostly 46.1 µM), for inactives: at the highest dose activity, negative = less viability, hits mostly cytotoxic; actives 1.6% (n = 360,000);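 note: NT is the 2HG producing partner of a matched IDH1 knockdown line; potency is the fitted concentration of half-maximal effect; 0% = DMSO-treated cells and -100% = media-only wells without cells; nearly all actives have a fitted effect of over 55% in size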
#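 Toxicity toward the 2HG-producing NT line was scored as %Activity, normalised to DMSO and no-cell wells, from CellTiter-Glo luminescence after 48 hours' treatment.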
# IL1B secr inh – blocks inflammasome-driven IL-1 beta release | THP-1 LPS/ATP IL-1B secretion, AlphaLISA, 16 h; stronger effect = lower value | activity change, % at 57.5 µM | actives 4.7% (n = 360,000); in the data active = activity change below about -50%; inconclusive = mostly about -30% to -49%
#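 THP-1 cells pretreated 1 hr with compounds (up to 57.5 uM final), then stimulated with LPS (250 ng/mL final) plus ATP (1.25 mM final); secreted IL-1B measured by AlphaLISA after 16 hr, decreased signal indicating inhibition.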
# TDP1 cell CPT – DT40-hTDP1 cell growth loss with CPT | chicken DT40 Tdp1-/-;hTDP1 cells + 20 nM CPT, ATP luminescence, 48 h | Potency, µM (top dose mostly 46.2 µM), without a hit: at the top dose activity change, negative = growth inhibition, most hits filed as inhibitors | actives 12% (n = 420,000) | AID 686979; note: potency is the fitted concentration of half-maximal effect; nearly all actives have a fitted effect of over 55% in size
#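 Chicken DT40 Tdp1-/- cells stably complemented with human TDP1 were seeded at 400 cells/well in medium containing 20 nM camptothecin, exposed to pin-transferred compounds, and grown at 37 °C for at least 48 hr. Viability was read as ATP luminescence.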
# TDP1 cell noCPT – qHTS for Inhibitors of human tyrosyl-DNA phosphodiesterase 1 (TDP1): qHTS in cells in absence of CPT. DT40 Tdp1-/- hTDP1 cells, no CPT, ATP luminescence, 48 h. Potency, µM (series often up to 46.2 µM), for the others: at the top dose activity change, negative = growth inhibition, usual class: inhibitors. AID 686978, 2013. actives 15% (n = 420,000); note: potency is the fitted concentration of half-maximal effect; nearly all actives have a fitted effect of over 55% in size
#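 Growth of hTDP1-complemented DT40 Tdp1-knockout cells is measured by ATP luminescence after at least 48 hr compound exposure at 37 °C, with DMSO substituting for the 20 nM CPT used in the parallel screen.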
# HT1080 IDH1KD tx – kills HT-1080 cells with IDH1 knockdown; HT-1080 IDH1 knockdown viability, ATP luminescence, 48 h; Potency, µM (doses to about 46.1 µM), for inactives: at the top dose activity, negative = toxicity, most hits filed as cytotoxic; actives 2% (n = 360,000); AID 686971;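 note: potency is the fitted concentration of half-maximal effect; 0% = DMSO wells and -100% = cell-free medium wells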
#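 HT-1080-IDH1KD cells (IDH1 knocked down), 750/well in RPMI with 5% FBS, treated with compound 48 h at 37 degrees C. Viability by CellTiter-Glo luminescence, normalised to DMSO and no-cell wells; concentration-response curves classed.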
# * = called active by the depositor; ? = inconclusive; · = not tested or not shown; [ ] = another dose, or the depositor's remark. Compounds with a hit are over-represented: about 19% of the library has one in this group of screens. Unless noted, calls come from the whole dose curve; as a rule, active = well fitted curve in the direction sought with a large enough effect; inconclusive = small, poorly fitted or top-dose-only effect, or another doubt; inactive = no such curve, though single readings can be large; an effect the other way counts as inactive or inconclusive. Unless noted, % is set by controls: 0 for no effect and ±100 for the full control effect.
SMILES,ELG1 DNA repair,HT1080NT lethal,IL1B secr inh,TDP1 cell CPT,TDP1 cell noCPT,HT1080 IDH1KD tx
Cc1nn(-c2ccccc2)c2ncc(C(=O)c3cc(Cl)ccc3O)cc12,?,-20%,?,-15%,-24%,-19%
CC1=C(C(=O)OCCC(C)C)C(c2ccc3c(c2)OCO3)NC(=O)N1 (stereo unspecified),-5%,-7%,-13,?,?,-13%
O=C(N/N=C/c1ccccc1[N+](=O)[O-])c1cccs1,?,8%,1,8%,-14%,3%
CCOc1ccc(NC(=O)Cn2cc(C(=O)c3ccc(CC)cc3)c(=O)c3cc(C)ccc32)cc1,·,·,·,-12%,-24%,·
COCCNC(=S)N1CCc2cc(OC)c(OC)cc2C1COc1ccc(F)cc1 (stereo unspecified),16µM*,-21%,-3,?,?,?
COc1ccc(-c2nnc(NC(=O)c3ccccc3C)o2)cc1,?,-16%,10,16µM*,15µM*,-28%
Cc1ccc(-n2ccnc(NCc3cccs3)c2=O)cc1C,·,·,·,?,13µM*,·
C/C(CCN1CCc2nc(-c3ccccc3)c(-c3ccccc3)cc2C1)=N\O[C@@H](C)c1cn([C@H](CO)Cc2ccccc2)nn1,21µM*,·,·,·,·,·
CCN(CC)c1c([N+](=O)[O-])c(=O)n(C)c2ccccc12,12%,1%,0,7%,?,-7%
Clc1ccc2nc(COc3ccccc3)[nH]c2c1,?,13µM*,-23,?,?,8.2µM*
CCNC(=O)COc1ccc(/C=C2\COc3ccccc3C2=O)cc1OC,?,?,-102*,15µM*,13µM*,26µM*
O=C(Cc1coc2cc3c(cc12)CCC3)NC1CCCCCCC1,3%,3%,0,?,0.021µM*,-14%
COc1ccccc1-c1ccnc(-n2ncc(C(=O)N3CCN(C4CCCC4)CC3)c2-c2ccco2)n1,·,·,·,5%[9.04 µM],-16%,·
O=C(NC1CCCCC1)C(c1cccnc1)N(C(=O)CCl)c1ccccc1Cl (stereo unspecified),?,10µM*,-89*,?,?,16µM*
Cc1cc(C)cc(C(=O)NC(=S)Nc2cccnc2)c1,?,6%,14,-1%,0%,2%
Cc1cc(C)c2nc(SCC(=O)N3CC(=O)Nc4ccccc43)c(C#N)cc2c1,?,?,44,1.3µM*,1.3µM*,0.92µM*
CCCCNC(=O)c1onc(CSc2ccc(Cl)cc2)c1C(=O)O,7%,-9%,13,?,-14%,-18%
O=C(c1cccc(Oc2c(Cl)cccc2[N+](=O)[O-])c1)N1CCOCC1,-1%,-4%,-17,?,?,-11%
O[C@H]1CN(CC2CCCCC2)[C@@H](c2ccc(Cl)cc2)C[C@@H]1n1cc(-c2ccc(F)cc2)nn1,·,8%,-11,?,21µM*,8%
CCN(CC)C(=O)c1c[nH]c2ccc(S(=O)(=O)Nc3cc(C)cc(C)c3)cc2c1=O,-6%,-6%,?,-16%,-13%,-6%
O=C(CNc1cccc(S(=O)(=O)N2CCOCC2)c1)Nc1ccc(C(F)(F)F)cc1,?,-8%,?,?,16µM*,-23%
Fc1ccc(-n2ncc3c(NC4CCCCCC4)ncnc32)cc1,·,·,·,23µM*,23µM*,·
CS(=O)(=O)N(CC(=O)N1CCC(C(N)=O)CC1)Cc1ccc(Cl)c(Cl)c1,0%,9%,-3,0%,?,4%
CCN(CCCNC(=O)c1nn(-c2ccc(OC)c(Cl)c2)c(=O)c2c1c1ccccc1n2C)c1cccc(C)c1,·,·,·,?,-23%,·
Cn1c(NCc2ccc(Cl)cc2)nc2ccccc21,?,?,?,?,15µM*,?
SMILES,ELG1 DNA repair,HT1080NT lethal,IL1B secr inh,TDP1 cell CPT,TDP1 cell noCPT,HT1080 IDH1KD tx
CCC(=O)C1=C(c2ccc(F)cc2)N(C(=O)CC)n2cnnc2S1,·,·,·,18µM*,13µM*,·
O=C1N/C(=N\N=C\c2ccccn2)SC1Cc1cccc(SC(F)F)c1 (stereo unspecified),-22%,-6%,6,7.3µM*,5.8µM*,?
COc1cc2c(cc1NC(=O)C(C)Sc1ccc(NC(C)=O)cc1)oc1ccccc12 (stereo unspecified),16µM*,?,?,?,?,?
O=C(c1ccco1)N1CCN(c2ccc([N+](=O)[O-])cn2)CC1,·,2%,-12,?,-5%,-7%
CC(=O)Nc1ccc2c(c1)Cc1ccc(Cl)cc1-2,·,-10%,5,-12%,-7%,-17%
O=C(COC(=O)c1ccccc1OCCOc1ccccc1)Nc1ccc(Br)cc1,·,·,·,-6%,-1%,·
CN(CC(=O)Nc1ccc(F)cc1)C(=O)COC(=O)/C=C/c1ccc(OC(F)F)cc1,0%,-12%,-87*,-15%,?,-8%
COc1ccc(NC(=O)Cc2ccc(C)c(C)c2)cc1S(=O)(=O)N1CCCCC1,26µM*,0%,?,?,?,-8%
N#Cc1ccc(N=c2ssnc2Cl)cc1,?,?,?,5.2µM*,7.3µM*,?
Cc1cc2cc(C)c3nnc(SCC(=O)NCc4ccc5c(c4)OCO5)n3c2cc1C,-23%,14%,-12,?,-26%,3%
CCOc1cccc(-c2c(C(=O)N/N=C(\C)c3ccncc3)nnn2-c2nonc2N)c1,?,-2%,32,0%,7%,-3%
NC(=O)[C@H]1CC2(CC(c3cccc(NC(=O)CC(c4ccccc4)c4ccccc4)c3)=NO2)CN1C(=O)c1ccccc1C(=O)c1ccccc1 (stereo partly specified),-19%,-3%,-21,13µM*,?,-1%
Cc1ccc(C)c(N2CCN(S(=O)(=O)c3cc(Br)cc4c3N(C(=O)C3CC3)CC4)CC2)c1,·,·,·,3%,-5%,·
COc1cc(C2CC(=O)Nc3cc4c(cc32)OCCO4)cc(OC)c1O (stereo unspecified),·,·,·,?,21µM*,·
Cc1cc(Br)ccc1NC(=O)C(C)c1ccc([N+](=O)[O-])cc1 (stereo unspecified),-3%,-4%,-15,?,26µM*,-4%
C/C(=N\NC(=O)c1cccs1)c1cccnc1,?,12%,-12,15µM*,26µM*,16%
Cn1c(N)c(C(=O)COc2ccc(Cl)cc2Cl)c(=O)n(C)c1=O,?,-3%,-10,?,?,-2%
Cc1cc2nc(-c3ccc(NC(=O)c4ccccc4F)cc3)oc2cc1C,·,·,·,?,8.2µM*,·
